Screening results as filed in PubChem.
Only some compounds are listed: those with a hit (about 7.3% of all), similar ones and a draw of the others.
NPC1 prom act – activates the NPC1 promoter; Potency, µM (doses to about 9.22 µM), for inactives: at the top dose activation, hits mostly activators; Huh7 NPC1 promoter luciferase reporter, 24 h; 320,000 tested, 2.4% active; also: % of control where 0% means no effect; nearly all actives have a fitted effect of over 60% in size
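Luminescence read-out of NPC1 promoter-driven luciferase in stably transfected Huh7 cells; compounds delivered in DMSO and left 24 h at 37C, 5% CO2, qHTS titration format.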
ELG1 genotoxic – genotoxicity induction in ELG1-luciferase HEK293T cells | Potency, µM (doses to about 46 µM), without a hit: top-dose activity change, positive = activation, most hits filed as activators | AID 504466 | 330,000 tested, 1.3% active | HEK293T ELG1-luciferase reporter, luminescence, 16 h; also: % of control where 0% means no effect; nearly all actives have a fitted effect of over 60% in size
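16 hr compound incubation (37 °C, 5% CO2) of HEK293T cells carrying luciferase-tagged ELG1; luciferase then measured by ONE-Glo luminescence after 30 min at RT.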
p53 reactivation – re-activators of mutant p53. H1299 p53-A138V BP100-luciferase reporter, luminescence, 24 h. AID 504706. 320,000 tested, 0.063% active. Potency, µM (doses to about 92.2 µM), without a hit: at the top dose activity change, positive = activation, most hits filed as activators; also: % of control where 0% means no effect; nearly all actives have a fitted effect of over 45% in size
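p53-null H1299 cells stably carrying temperature-sensitive p53-A138V and a BP100-luciferase reporter were pinned with compounds (4-point, 1:5 series) and held 24 hrs at 37 deg C. Luminescence was read 10 min after detection reagent.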
SMN2 splice enh – enhancers of SMN2 splice variant expression; 210,000 tested, 2.8% active; AID 1458; HEK293 SMN2-luciferase splicing reporter, luminescence, 30-36 h; Potency, µM (highest dose often 46.1 µM), inactives show top-dose activity change, positive = activation, usual class: activators; also: % of control where 0% means no effect; nearly all actives have a fitted effect of over 55% in size
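HEK293 cells carry an SMN2 […]–luciferase reporter in which exon 7 inclusion puts luciferase in frame. Cells were plated 10-12 h before compound addition, then incubated 30-36 h at 37C. ONE-Glo luminescence was read; sodium butyrate at 4.5 mM final served as control.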
FLuc counter – firefly luciferase modulation, counter-screen for miR-21 project. P08659. purified FLuc, Km substrates, luminescence inhibition. Potency, µM (series often up to 57.5 µM), for the others: at the highest dose activity change, negative = inhibition, usual class: inhibitors. 360,000 tested, 6.9% active. AID 588342;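 also: plate controls were vehicle for no effect and reference inhibitor for full effect; nearly all actives have a fitted effect of over 55% in size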
Target sequence (P08659 whole entry, looked up): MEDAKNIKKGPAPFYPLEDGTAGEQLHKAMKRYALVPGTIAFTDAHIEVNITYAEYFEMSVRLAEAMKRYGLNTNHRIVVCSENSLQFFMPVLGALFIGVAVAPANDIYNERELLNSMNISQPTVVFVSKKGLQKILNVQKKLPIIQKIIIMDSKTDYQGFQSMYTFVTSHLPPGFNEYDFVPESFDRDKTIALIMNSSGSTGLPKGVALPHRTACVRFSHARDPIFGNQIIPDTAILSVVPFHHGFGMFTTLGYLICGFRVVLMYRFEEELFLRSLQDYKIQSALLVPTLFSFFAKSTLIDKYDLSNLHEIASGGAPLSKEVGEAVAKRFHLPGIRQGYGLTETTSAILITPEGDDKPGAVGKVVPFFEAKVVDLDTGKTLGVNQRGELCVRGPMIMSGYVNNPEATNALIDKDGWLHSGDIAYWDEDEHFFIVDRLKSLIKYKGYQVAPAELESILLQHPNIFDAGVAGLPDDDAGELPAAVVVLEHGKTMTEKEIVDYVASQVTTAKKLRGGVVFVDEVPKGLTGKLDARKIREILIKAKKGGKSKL
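Biochemical qHTS of compounds, final roughly 60 µM downward over six points, against 10 nM purified firefly luciferase using Km concentrations of substrates (10 uM D-luciferin, 10 uM ATP) in Tris acetate pH 7.5 buffer; luminescence output.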
Rab9 prom act – activators of Rab9 promoter | Huh7 Rab9 promoter-luciferase reporter, luminescence, 24 h | Potency, µM (titrated, usually from 9.22 µM), inactives show at the top dose activation, negative = inhibition, usual class: activators | 320,000 tested, 2.8% active; also: % of control where 0% means no effect; nearly all actives have a fitted effect of over 60% in size
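Cells were plated at 1500 per well in reduced-serum medium with 10% FBS and left 2 h. Compound in DMSO was then added for 24 h at 37 °C. Reporter signal was read by luminescence after 10 min with luciferase detection reagent.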
An asterisk follows results filed as active; ? = inconclusive; · = no result shown; [ ] = remark or other dose. Calls follow the shape of the dose curve; as a rule, active = well fitted curve in the direction sought with a large enough effect; inconclusive = small, poorly fitted or top-dose-only effect, or another doubt; inactive = no such curve, though single readings can be large; an effect the other way counts as inactive or inconclusive. Potency is read from the fitted curve at half-maximal effect.

SMILES	NPC1 prom act	ELG1 genotoxic	p53 reactivation	SMN2 splice enh	FLuc counter	Rab9 prom act
Oc1[nH]c2ccccc2c1C=Nc1ccc2c(c1)OCO2	2µM*	?	?	0.891µM*	7.57µM*	1.78µM*
Cc1cc(=O)[nH]c2ccc(S(=O)(=O)NC3CCCCC3)cc12	-1.4%	20.6µM*	-7.4%	·	1.4%	-4.0%
Cn1cccc1/C=N/NC(=O)c1cc(-c2cccs2)nc2ccccc12	-15.8%	-5.5%	2.1%	0.5%	13.5µM*	-9.3%
O=C(CCc1ccccc1)Nc1cccc([N+](=O)[O-])c1	7.6%	-1.2%	8.6%	9.4%	-14.1%	0.5%
Cc1ccc(CNC(=O)CCCn2c(=O)c3ccccc3n(CC(=O)Nc3ccc(C)c(C)c3)c2=O)cc1	·	·	·	0.7%	1.2%	·
COc1ccc(/C(C)=N/Nc2nc3ccccc3n3cnnc23)cc1OC	3.8%	-0.9%	1.9%	·	10.7µM*	9.1%
Cc1cc(/C=C(/C#N)C(=O)Nc2ccccc2)c(C)n1-c1cccnc1	?	0.8%	5.0%	0.5%	1.51µM*	3.98µM*
CCc1cc(CNC(=O)c2cc(COc3ccc(C)nc3)on2)on1	?	?	26.8%	·	16.9µM*	?
CCOC(=O)c1ccccc1NC(=O)CSc1cn(CC(=O)N2CCOCC2)c2ccccc12	·	·	·	·	-9.0%	·
COc1ccc(OC)c(CCNC(=O)c2cnn(-c3ccccc3)c2-n2cccc2)c1	·	·	·	-36.1%	-15.2%	·
COc1ccc(NC(=O)c2ccc(Cl)c(NC(=O)c3ccncc3)c2)cc1	-2.4%	-3.4%	-1.1%	·	?	-2.2%
Cn1nccc1NC(=O)Nc1cccc([N+](=O)[O-])c1	0.1%	-4.2%	-4.7%	·	2.7%	-4.0%
CC(CCc1ccccc1)NC(=O)c1cccs1 (configuration not stated)	-6.4%	0.1%	1.5%	-14.4%	4.4%	-9.4%
CC1CCc2c(sc(NC(=O)CSc3nc(N)cc(=O)[nH]3)c2C(N)=O)C1 (configuration not stated)	-6.7%	-1.0%	-13.3%	·	16.9µM*	-4.0%
CN(C)c1ccc(/C=C(/NC(=O)c2ccccc2)C(=O)NCCCn2ccnc2)cc1	-2.9%	0.6%	1.6%	·	4.78µM*	-0.8%
Cn1c(COc2ccc(Cl)cc2)nnc1SCC(=O)NC1CCCC1	3.2%	-2.1%	-3.2%	·	1.0%	4.0%
CCc1ccc(NC(=O)C(C)n2nnc3sc(-c4ccccc4)cc3c2=O)cc1 (configuration not stated)	·	·	·	9.8%	-15.9%	·
CC(=O)N1CCC2(CC1)CCN(C(=O)Nc1cccc(C#N)c1)CC2	·	·	·	-0.3%	·	·
O=C(Nc1ccc(Cl)cc1)c1cc2c(Cl)nc3ccccc3c2s1	·	·	·	-1.7%	-3.4%	·
COc1ccc(OC)c(NC(=O)CSc2nnc(NC(=O)c3ccco3)s2)c1	8.4%	-2.8%	-3.4%	·	26.9µM*	11.0%
Cc1cccc(N(C)c2nc3ccc(C)cc3n3cnnc23)c1	·	·	·	5.3%	?	·
COc1ccc(NC(=O)Nc2ccc(OC)cc2)cc1	2.82µM*	?	14.0%	?	-22.1%	2.24µM*
COC(=O)c1cc(/C=C/c2ccccc2)[nH]n1	?	17.0%	·	·	16.9µM*	?
O=C(O)c1ccccc1C(=O)c1ccc(Cl)cc1	4.2%	-3.3%	-3.9%	·	-1.8%	-5.4%
Cc1ccc(-c2noc(-c3nnn(CC(=O)Nc4cc(C)cc(C)c4)c3N)n2)cc1	·	·	·	·	-7.4%	·
O=C(Cc1cccs1)N/N=C/C=C\c1ccco1	22.5%	9.2%	14.1µM*	?	?	?
N#CC1(NC(=O)CN2c3cccc4cccc(c34)S2(=O)=O)CCCCC1	-8.3%	0.4%	-8.0%	·	1.5%	-6.5%
O=[N+]([O-])c1ccccc1NCc1c(O)ccc2ccccc12	-4.3%	-4.2%	1.8%	·	?	-2.5%[1.84 µM]
